# Sampled rows, rich in hits. Any-hit rate of the full collection: about 2%.
# 697 NFkB inh = lowers PMA/ionomycin-induced NF-kB signal in 697 B cells; AID 435022; 697 B-cell NF-kB luciferase reporter, 16 h; inhibition, % at 4 µM; 0.33% of 330,000 active; in the data active means inhibition above about 35%
# Gli-Sufu block = antagonists of Gli-Sufu signaling | Sufu-KO-LIGHT fibroblasts, Gli luciferase reporter luminescence | inhibition, % at 5 µM | 0.74% of 340,000 active;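 active means inhibition above about 55%, limit read from the data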;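 further: 0% = DMSO-treated cells and 100% = wells with medium but no cells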
# Jurkat NFkB inh = lowers PMA/ionomycin-induced NF-kB signal in Jurkat cells; PMA/ionomycin-induced NF-kB luciferase reporter, luminescence; inhibition, % at 4 µM; 0.53% of 330,000 active; AID 435003; in the data active means inhibition above about 50%
# NR2F2 inh = inhibitors of human COUP-TFII (NR2F2) | inhibition, % at 8.6 µM | 0.7% of 370,000 active | P24468 | HEK293T NGFI-A luciferase reporter, luminescence;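 active means inhibition above a per-plate cutoff, mean inhibition of test wells between control levels plus 3 SD, cut at about 38% in these data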;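 further: cells cotransfected with COUP-TFII expression vector driving the NGFI-A reporter; 0% = median of COUP-TF2 test wells and 100% = reporter-only cells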
# GalR3 antagonist = antagonists of human GalR3; HEK293 GalR3-CNG cAMP membrane potential fluorescence; galR3 body fused to GalR1 C-terminus; inhibition, % at 3 µM; 0.44% of 360,000 active;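 active means inhibition above the screen-wide average plus 3 SD, cut at about 13% in these data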;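 further: forskolin and galanin both at EC90 stimulate the cells; cAMP rise reported by CNG channel membrane potential dye signal; 0% = forskolin plus galanin with DMSO and 100% = forskolin alone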
# Target sequence (O60755 1-299 limits assumed): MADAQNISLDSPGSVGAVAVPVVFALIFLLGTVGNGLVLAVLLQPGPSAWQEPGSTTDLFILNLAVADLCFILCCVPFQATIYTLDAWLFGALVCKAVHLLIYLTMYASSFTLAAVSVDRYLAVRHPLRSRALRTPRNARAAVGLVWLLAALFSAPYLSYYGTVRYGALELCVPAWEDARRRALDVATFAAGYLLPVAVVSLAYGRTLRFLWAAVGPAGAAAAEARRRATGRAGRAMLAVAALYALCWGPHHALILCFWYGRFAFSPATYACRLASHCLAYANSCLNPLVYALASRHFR
# Gli antag conf = confirmation of Gli-SUFU pathway antagonists | shares compounds with Gli-Sufu block | Sufu-KO-LIGHT cells, Gli luciferase reporter, luminescence | inhibition, % at 5 µM | 40% of 2,500 active | AID 602428;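 active means mean inhibition at 5 µM reaching about 45%, limit read from the data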;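 further: plate controls were DMSO-treated cells for no effect and wells lacking cells for full effect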
# SufuKO cytotox = cytotoxicity counter-screen for Gli-SUFU antagonists | shares compounds with Gli-Sufu block | cytotoxicity, % at 5 µM | AID 651994 | 32% of 2,500 active | Sufu-KO-LIGHT cells cytotoxicity, ATP luminescence;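 active means mean cytotoxicity at 5 µM above about 25%, limit read from the data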;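 further: cells exposed to compound overnight for roughly 16 to 18 hours; plate controls were DMSO wells with cells for no effect and medium without cells for full effect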
# Wnt3a counter = inhibits Wnt3a reporter, counter-screen for Gli-SUFU antagonists; shares compounds with Gli-Sufu block; Wnt-LIGHT cells, Wnt3a-driven luciferase reporter, luminescence; inhibition, % at 6.25 µM; 20% of 2,500 active;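 active means mean inhibition above about 25%, limit read from the data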
# * = called active by the depositor; / = no result given.
SMILES,697 NFkB inh,Gli-Sufu block,Jurkat NFkB inh,NR2F2 inh,GalR3 antagonist,Gli antag conf,SufuKO cytotox,Wnt3a counter
Cn1c(=O)oc2cc(S(=O)(=O)N3CCc4ccccc43)ccc21,-16,7,10,-3,-4,/,/,/
Cc1cccc(N2CN(Cc3cccnc3)CNC2=S)c1C,-9,55*,6,-3,-2,29,-4,-6
CS(=O)(=O)c1nc(S(=O)(=O)c2ccc(Cl)cc2)c(NCCCn2ccnc2)s1,-7,57*,5,-18,-7,11,6,3
CSc1nc2c(c(C(F)(F)F)n1)CC(C)CC2 (stereo not given),21,99*,16,18,-3,3,0,-11
CC(C)(C)CC(=O)Nc1cc(S(=O)(=O)N2CCCCCC2)ccc1Cl,11,60*,11,0,-5,17,5,-20
N#C/C(=C/c1ccc(-c2ccc([N+](=O)[O-])cc2)o1)C(=O)Nc1nc(-c2cccs2)cs1,/,72*,/,-6,-4,84*,6,33*
CC(C)(C)c1ccc(-c2nnc(SCC(=O)Nc3ccc(S(=O)(=O)Nc4nccs4)cc3)n2Cc2ccco2)cc1,/,/,/,2,/,/,/,/
COc1ccc(C2=NN3C(C2)c2ccccc2OC3c2cccs2)cc1 (stereo not given),-121,-13,-94,-1,-7,/,/,/
Cc1ccc(CNC(=O)CCS(=O)(=O)Cc2ccc(C)cc2)cc1,-28,51,1,8,-7,24,1,10
CCCCc1ccc(N=N/C(C(=O)Nc2cc(OC)c(NC(C)=O)cc2OC)=C(/C)O)cc1,4,64*,15,9,-2,16,4,-40
Cc1cccc(NC(=O)Nc2nc3ncccn3c2-c2ccccc2)c1,/,/,/,16,/,/,/,/
CCN(CC)C(=O)Cn1c(C)c(/C=C/c2cc[n+](C)cc2)c2ccccc21,7,19,3,24,-6,/,/,/
Cc1nc2ccccc2n1CC(=O)NC(C)C1CC2CCC1C2 (stereo not given),-11,60*,28,30,-6,54*,15,15
COc1cc(OC)c2c(O)c3c(=O)cc(C)oc3c(-c3c(OC)cc4cc5c(c(O)c4c3O)C(=O)CC(C)(O)O5)c2c1 (stereo not given),/,/,/,0,/,/,/,/
C[N+]1(CC(=O)OCCCC2CCCCC2)CCCC1,8,39,9,1,7,/,/,/
CCCC#Cc1ccc2c(c1)COc1c3ccccc3nn1-2,-197,-106,-125,-41,-5,/,/,/
CC(C)(C)C(=O)OC12CCCN(C1)/C(=C/c1cccnc1)C2 (stereo not given),/,/,/,-10,/,/,/,/
O=C(CSc1nnc(-c2ccccn2)n1-c1ccccc1)Nc1ccccc1-c1ccccc1,/,/,/,7,/,/,/,/
COc1ccc(CCNc2ccc(S(N)(=O)=O)cn2)cc1,16,51,4,3,-10,9,7,3
c1ccc(SCCCCN2CCOCC2)cc1,-9,50,-5,-39,-3,16,27*,-14
CN(C)c1cccc(/C=C2\CC3(OC(=O)c4ccc(F)cc4)CCCN2C3)c1 (stereo not given),/,/,/,-3,/,/,/,/
CC1(C)CC(=O)C=C(N2CCNCC2)C1,18,-1,-5,9,0,/,/,/
CCOc1ccc([N+](=O)[O-])cc1CNC1CCCCCCC1,-23,52,1,6,-5,21,7,-19
O=C(NC1CCCCN(Cc2cccc(C(F)(F)F)c2)C1=O)c1cccc([N+](=O)[O-])c1 (stereo not given),/,/,/,-5,/,/,/,/
O=C1N(Cc2ccccc2)c2ccccc2C12CCCc1oc(CCc3ccccc3)nc12 (stereo not given),/,/,/,-9,/,/,/,/
SMILES,697 NFkB inh,Gli-Sufu block,Jurkat NFkB inh,NR2F2 inh,GalR3 antagonist,Gli antag conf,SufuKO cytotox,Wnt3a counter
O=C(c1ccc2c(=O)n(C3CCCC3)c(=S)[nH]c2c1)N1CCCCCC1,-26,57*,16,7,3,51*,35*,-24
COc1ccc(N2CCN(S(=O)(=O)c3ccc(OC)c(C(=O)N4CCCC4)c3)CC2)cc1,8,70*,0,-8,-10,10,16,-23
Cc1ccc2c(c1)S/C(=C/c1ccc[n+](C)c1)N2CCO,-9,55*,18,23,1,35,3,-6
O=C1/C(=C/c2ccccc2O)SC(=S)N1Cc1cccnc1,8,72*,9,4,0,31,9,-102
CC(C)=CCN1CCN(Cc2cccn2-c2ncccn2)CC1CCO (stereo not given),2,51,-8,5,2,18,5,-38
CCOC(=O)C1=C(C)OC(N)=C(C#N)C1c1cc2ccccc2nc1N1CCCCC1 (stereo not given),3,50,-5,/,/,35,16,-14
Cc1cc(C)nc(NN2C(=O)/C(=C/c3ccc(O)cc3)SC2=S)n1,9,56*,-13,/,/,32,6,21
COC(=O)[C@H](C)NC(=O)C(Cc1ccc2c(c1)OCO2)NC(C)=O (stereo not given in full),/,/,/,-14,/,/,/,/
CCOc1ccccc1-c1nc(CN2CCCC2c2nccs2)c(C)o1 (stereo not given),-3,50,-9,-3,1,26,4,-2
Cc1ccccc1S(=O)(=O)N1CCC(c2nc3ccccc3o2)CC1,/,/,/,-11,/,/,/,/
Cc1cccc(C)c1NC(=O)C1CCCN1S(=O)(=O)c1ccc(-c2ccc(=O)[nH]n2)s1 (stereo not given),6,51,-9,14,5,13,5,35*
CCOc1ccc(S(=O)(=O)N(C)c2ccc(OCC(=O)NCc3ccco3)cc2)cc1,12,95*,-23,-2,0,10,3,-30
CN1C(=O)c2cc(NC(=O)Nc3ccccc3F)ccc2OC[C@H]2O[C@@H](CC(=O)NCc3ccc(-c4ccccc4)cc3)CC[C@@H]21,/,/,/,7,/,/,/,/
CC1CCc2c(sc3nc(C4CC4)nc(N4CCN(C(=O)c5ccco5)CC4)c23)C1 (stereo not given),-77,77*,-28,30,-3,81*,32*,4
CC(=NN1CCN(Cc2ccccc2Cl)CC1)c1ccc(O)cc1,/,/,/,19,/,/,/,/
COc1cccc(/C=N/NC(=O)c2ccc([N+](=O)[O-])cc2Cl)c1O,-5,64*,0,2,-1,28,9,14
C[C@@H]1COc2cccc(N3CCSCC3)c2S(=O)(=O)N1C,/,/,/,-11,/,/,/,/
Cc1ccc(-c2csc(NCCc3nc4cc(Cl)c(Cl)cc4n3CCCO)n2)cc1,-1,57*,6,1,-5,25,35*,-59
C[C@@H]1CC[C@]2(C(=O)O[C@@H]3O[C@H](CO)[C@@H](O)[C@H](O)[C@H]3O)CC[C@]3(C)C(=CCC4[C@@]5(C)CC[C@H](O[C@@H]6OC[C@H](O)[C@H](O[C@@H]7O[C@H](CO)[C@@H](O)[C@H](O)[C@H]7O)[C@H]6O)C(C)(C)C5CC[C@]43C)C2[C@]1(C)O (stereo not given in full),1,-6,-6,-2,0,/,/,/
O=Cc1ccc(OCc2cccc(C(F)(F)F)c2)cc1O,11,-25,-3,11,-3,/,/,/
C[C@H]1COc2c3ccccc3nn21,/,/,/,-5,/,/,/,/

# Bioassay records (PubChem)
